Measurements from PubChem BioAssay (NCI).
Compounds without any hit were thinned out: in the full panel of roughly 79,000, 15% have a hit. Values without a mark were called inactive. Calls of active or inactive are those of the source. Cut-off read from the data, not from the text of the source: active = growth inhibition above about 70%; inactive = the rest.

Test: NCI Yeast Anticancer Drug Screen. Data for the cln2 rad14 strain (AID 165);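 note: 0% = growth equal to vehicle treated cultures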
Details: S. cerevisiae cln2 rad14 strain, at 50.0 µM, stronger effect = higher value
Procedure, shortened: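 Strain: cln2 rad14 yeast, altered in cell cycle control and DNA damage repair. Read-out: growth inhibition vs vehicle.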
For `CCCNC(=O)OCc1ccc(NCCN(CC)CC)c2c(=O)c3ccccc3sc12`, the growth inhibition was 9.95%.
In the case of `COc1cc(C(c2cc3c(cc2O)OCO3)N2CCCCC2)cc(OC)c1OC` (stereo not drawn), the growth inhibition was 67.5%.
`Cc1cc2c(cc1Cl)Sc1nnc(C)n1S2(=O)=O` showed a growth inhibition of 48.8%.
In the case of `O=C(Oc1cccc2cccnc12)c1ccccc1`, the growth inhibition was 91.2% (active).
With `CCCCCCN(CCCCCC)CCC(=O)c1ccc2cc(Br)c3ccccc3c2c1` the growth inhibition was 96.8% (active).
For `Cc1c2cc(Cl)ccc2cc2c1ccc1ccccc12`, the growth inhibition was 70.8% (active).
For `O=C1OC(CCCl)(c2ccccc2)CC1CN1CCOCC1` (stereo not drawn), the growth inhibition was 41.8%.
With `CCOC(=N)CCCSSc1ccc(N=[N+]=[N-])cc1` the growth inhibition was 98.5% (active).
For `Cc1[nH]c2ccccc2c1/C=C1\C(=O)C2CCC1C2` (stereo not drawn), the growth inhibition was 45.4%.
Work on `O=C(O)c1ccc2c3c(ncnc13)-c1ccccc1C2=O` yielded a growth inhibition of 34.5%.
In the case of `CCNCCNc1cc(O)c2c(c1O)C(=O)c1ccccc1C2=O`, the growth inhibition was 67.8%.
In the case of `Nc1nc(N)c2nc(CNc3ccc(C(=O)NC(CCC(=O)O)C(=O)O)cc3)cnc2n1` (stereo not drawn), the growth inhibition was -48.9%.
Compound `COc1ccccc1OC(=O)Oc1ccccc1OC` has a growth inhibition of -37.4%.
`NNC(=O)c1c(SCc2ccccc2)nc2c3ccccc3ccn12` gave a growth inhibition of 38.8%.
`N#CC1Oc2ccccc2N1C(=O)c1ccccc1` (stereo not drawn) showed a growth inhibition of -0.55%.
In the case of `O=C1C2=Cc3ccccc3CCN2c2ccccc21`, the growth inhibition was 86.2% (active).
With `Cc1cc([N+](=O)[O-])cc(Cl)c1O` the growth inhibition was 85.2% (active).
For `Cc1c(Cl)cccc1N=NC(=O)NNc1cccc(Cl)c1C`, the growth inhibition was 80.5% (active).
